Source: PubChem BioAssay AID488969 (Vanderbilt High Throughput Screening Facility, 2010)
Whole data set: some 110,000 compounds, median “z-score” near -0.1, cut for the highest 2% near 2. The sample as a whole holds a higher share of the highest values than the screen did. Calls of active or inactive are those of the source.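 The calls were made as follows: active = z-score in the third read window above 3 or below -3; inactive = the rest.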

Each compound was assayed against Metabotropic glutamate receptor 8 (Rattus norvegicus) (UniProt P70579) (assay: mGluR8 Gi/Go-coupled signaling modulation – cell-based, rat, thallium flux, HTS, primary screen (AID 488969)). Details: HEK293 rat mGluR8, GIRK (G protein-gated inwardly rectifying potassium channel) thallium flux, FluoZin2; at 10 µM; stronger effect = higher value; submaximal glutamate (EC20) added with thallium.
Sequence of Metabotropic glutamate receptor 8 (Rattus norvegicus) (P70579 whole entry, looked up): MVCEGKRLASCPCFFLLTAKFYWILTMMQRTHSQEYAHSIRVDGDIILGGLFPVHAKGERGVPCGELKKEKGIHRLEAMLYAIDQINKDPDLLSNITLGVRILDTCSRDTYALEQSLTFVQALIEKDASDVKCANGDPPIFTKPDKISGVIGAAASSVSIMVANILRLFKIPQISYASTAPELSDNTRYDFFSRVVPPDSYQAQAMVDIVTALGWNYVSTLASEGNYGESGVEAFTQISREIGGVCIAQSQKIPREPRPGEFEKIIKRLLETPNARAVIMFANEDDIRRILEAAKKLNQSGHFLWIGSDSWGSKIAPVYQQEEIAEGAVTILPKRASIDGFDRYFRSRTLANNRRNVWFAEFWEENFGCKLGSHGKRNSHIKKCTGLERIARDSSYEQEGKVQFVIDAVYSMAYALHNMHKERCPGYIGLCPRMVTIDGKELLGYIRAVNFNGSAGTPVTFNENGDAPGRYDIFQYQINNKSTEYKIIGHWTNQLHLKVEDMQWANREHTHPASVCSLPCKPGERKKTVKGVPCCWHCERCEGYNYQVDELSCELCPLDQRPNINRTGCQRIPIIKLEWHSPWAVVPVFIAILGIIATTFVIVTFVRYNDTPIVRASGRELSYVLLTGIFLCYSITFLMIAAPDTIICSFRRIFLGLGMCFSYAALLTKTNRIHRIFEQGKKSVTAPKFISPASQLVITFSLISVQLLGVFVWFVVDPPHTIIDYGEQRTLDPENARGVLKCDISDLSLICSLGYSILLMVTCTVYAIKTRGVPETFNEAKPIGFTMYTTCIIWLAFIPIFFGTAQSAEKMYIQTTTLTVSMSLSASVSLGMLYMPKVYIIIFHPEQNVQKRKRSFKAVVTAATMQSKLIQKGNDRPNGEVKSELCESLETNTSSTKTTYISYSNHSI

Compound | z-score
CC(C)(C)c1ccc(CN2C3=NCCCN3c3ccccc32)cc1 | 4.19 (active)
S=c1[nH]nc(-c2ccco2)n1/N=C/c1ccc(Cl)c(Cl)c1 | 1.59
CS(=O)(=O)c1ccc(Cl)c(NC(=O)c2cccc(Br)c2)c1 | -0.236
Cc1cc(C(F)F)n2nc(C(=O)Nc3ccc(S(=O)(=O)N4CCCC4)cc3)nc2n1 | -0.187
CCCCNC(=O)CCCCCNS(=O)(=O)c1ccc(OC)cc1 | 1.14
Clc1ccc2c(c1)CCc1cccnc1C2=C1CCNCC1 | 2.74
CC1CCCCC1NC(=O)COC(=O)c1ccc2c(c1Cl)C(=O)c1ccccc1C2=O (configuration not stated) | -0.0566
CCc1cccc(NC(=O)CCSCCC(=O)Nc2cccc(CC)c2)c1 | 3.02 (active)
N#Cc1cccc(NC(=O)c2ccccc2C(=O)O)c1 | -0.112
CCCCn1c(SCC(=O)NCc2ccco2)nc2c(sc3ccccc32)c1=O | -0.00992
CCn1c(SCc2ccc(Cl)cc2)nc2nc3c(cc2c1=O)CCCC3 | 0.193
COc1ccc(-c2c3c([nH]c(=S)c2C#N)CCC3)cc1 | 2.17
O=C(OC(C(=O)NCC1CCCO1)c1ccc(F)cc1)c1cccs1 (configuration not stated) | -0.0339
CC(c1ccco1)N(C(=O)c1ccccc1NS(=O)(=O)c1ccc(Cl)cc1)c1ccccn1 (configuration not stated) | -0.362
CC(C)CC(C(=O)Nc1oc(-c2ccccc2)c(-c2ccccc2)c1C#N)N1C(=O)c2ccccc2C1=O (configuration not stated) | -0.151
COc1cc(-c2nc(-c3ccc(Br)o3)no2)cc(OC)c1OC | -0.294
Cc1ccc(C(=O)N2CCN(c3ccc(C(F)(F)F)cn3)CC2)c(C)c1 | -0.0998
CC1CC(C)CN(CCCNC(=O)CCNC(=O)Cn2ccc3ccccc3c2=O)C1 (configuration not stated) | -1.48
CCNC(=O)COc1ccc(Br)cc1Cl | 0.307
COc1ccc(C(=O)N2CCN(C3CCCCC3)CC2)c(OC)c1 | -0.579
Cc1nc(NC(=S)NC(=O)c2cccs2)sc1C(=O)N(C)C | -0.329
NS(=O)(=O)c1ccc2nc(NC(=O)C3CCCO3)sc2c1 (configuration not stated) | 2.74
Cc1[nH]c2ccccc2c1C(=O)CN1C(=O)NC2(CC(C)CC(C)(C)C2)C1=O (configuration not stated) | -0.266

Compound | z-score
Cc1ccc(C(=O)O)cc1S(=O)(=O)N1CCCC1 | 2.05
CCC(=O)Nc1nnc(-c2ccc(OC)cc2)o1 | -0.442
COc1cccc(Nc2nc(NCCO)c3ccccc3n2)c1 | -0.496
O=C(CC12CC3CC(CC(C3)C1)C2)NCC(=O)N1CCCC1 | 0.463
CCCOc1ccc(N2C(=O)CC(N3CCN(c4ccccc4OC)CC3)C2=O)cc1 (configuration not stated) | -0.446
CCC(=O)NC(=S)Nc1ccc(NC(=O)c2ccc(OC)cc2)cc1 | -0.111
CCOc1cc(C=O)c(Br)cc1OC1CCCC1 | 0.0863
CC1CCN(CCCNC(=O)c2cc3c(=O)n(C)c4ccccc4c3n2C)CC1 | 2.7
CCCn1c(O)c(N=NC(=O)c2ccco2)c2ccccc21 | 3.17 (active)
Oc1[nH]c2c(Cl)cc(Cl)cc2c1N=NC(=S)NCC1CCCO1 (configuration not stated) | 7.5 (active)
CC(C)OCCCNC(=O)C(C)Oc1ccccc1 (configuration not stated) | -0.305
Cc1snc(SCC(=O)N/N=C(\N)COc2ccc(F)cc2)c1C#N | 0.165
CCOC(=O)N1CCN(C(=O)CN(c2cc(C(F)(F)F)ccc2Cl)S(C)(=O)=O)CC1 | 0.421
CCC1CCCCN1S(=O)(=O)c1ccc(C(=O)Nc2nnc(-c3ccccc3Cl)o2)cc1 (configuration not stated) | 1.12
CC(=O)Nc1ccc(S(=O)(=O)Nc2nc3ccccc3nc2Nc2ccc(S(N)(=O)=O)cc2)cc1 | -0.462
CC(=O)c1cnn(-c2nc3c(C)cccc3s2)c1C | -0.111
COc1cc(OC)nc(NC(=O)CSc2nnc(-c3ccccc3)n2C2CCCCC2)n1 | -0.277
CC(C)(C)c1ccccc1OCCCCN1CCCC1 | 2.06
CCSc1nc(N)c(C#N)c(-c2ccco2)c1C#N | -0.377
O=C(c1ccccc1)n1ccn(-c2ccccc2)c1=S | -1.09
CCCc1nc2ccccc2c(=O)n1/N=C/c1c(C)[nH]n(-c2ccc(C)cc2)c1=O | 1.38
CCN(CC)S(=O)(=O)c1ccc2c(c1)nc(CCC(=O)Nc1cccc(C(F)(F)F)c1)n2CC | -0.277
Cc1c(NC(=O)C(=O)/C=C(/O)c2ccccc2)c(=O)n(-c2ccccc2)n1C | -0.309

Compound | z-score
CN1CCN(C(=S)NC(=O)/C=C/c2ccccc2)CC1 | 0.401
Cn1c(C(=O)NCCCN2CCN(c3ccccc3F)CC2)cc2c(=O)n(C)c3ccccc3c21 | 2.46
CCc1cc(-c2n[nH]c(=S)n2CC)cs1 | -0.194
Cc1ccc(C)n1NC(=O)c1ccc(Cl)cc1Cl | 0.557
CCOc1ccc(N(CC)S(=O)(=O)c2ccc3c(c2)n(C)c(=O)c(=O)n3C)cc1 | -0.239
CC1CCCCN1CCNC(=O)c1ccc2c(=O)n(CCc3ccccc3)c(=O)[nH]c2c1 (configuration not stated) | 0.188
CC(C)(C)c1ccc(OCCON2C(=O)CCC2=O)c(Cl)c1 | 3.08 (active)
CCCCN1C2=NCCCN2c2ccccc21 | -0.957
CC(Oc1ccc(Cl)cc1Cl)C(=O)NC(=S)N1CCc2ccccc21 (configuration not stated) | 12.9 (active)
O=C(CSc1ncn[nH]1)Nc1ccc([N+](=O)[O-])cc1Br | -0.12
O=C1NC(=S)/C(=C\c2ccc(-c3ccccc3Cl)o2)S1 | 3.83 (active)
Oc1c(Cl)cc(Cl)cc1C=Nc1ccccc1N1CCCC1 | 0.0524
CCN1CCCC1Cn1cnc2c([nH]c3cc(OC)ccc32)c1=O (configuration not stated) | -0.271
CC1(C)Cc2ccccc2-c2nnc(-c3cccnc3)n21 | 0.241
Clc1ccc(CSc2nnc(-c3ccccn3)n2Cc2ccco2)c(Cl)c1 | 0.104
O=C(Nc1ccccc1)C(c1ccccc1)C1CCCC1 (configuration not stated) | -0.474
Cc1ccc(S(=O)(=O)N2CCN(CCO)CC2)cc1-c1nnc2c3ccccc3c(C)nn12 | -0.156
CCc1ccccc1NC(=O)CSc1ncn[nH]1 | -0.0941
O=P(CCNCc1ccco1)(c1ccccc1)c1ccccc1 | 0.267
CCOC(=O)CSc1cc(CS(=O)c2ccc(Cl)cc2)nc(-c2ccccc2)n1 (configuration not stated) | 0.0352
COC(=O)[C@H](CC(C)C)NC(=O)Nc1ccc2c(c1)OCCO2 | 3.6 (active)
CCC1(C)Cc2c(sc3c2c(=O)n(C)c2nnc(SCc4ccc5c(c4)OCO5)n32)CO1 (configuration not stated) | 3.12 (active)
CCN(CC)c1ccc2cc(C(N)=O)c(=O)oc2c1 | -0.0435

Compound | z-score
CCn1c2ccccc2c2cc(/C=N/n3c(C)nnc3C)ccc21 | -1.04
Cc1cccc(NC(=S)NC(=O)c2ccco2)n1 | 3.93 (active)
O=C(NCC1COc2ccccc2O1)c1ccccc1 (configuration not stated) | 0.298
CN1CCN(C(=O)CN(c2cccc(Cl)c2)S(=O)(=O)c2ccccc2)CC1 | -0.681
CC(CN(C)Cc1ccccc1)OC(=O)c1ccccc1F (configuration not stated) | 0.00558
O=C(Nc1ccccc1C(=O)NCc1ccccc1)c1ccccc1 | -0.543
N#Cc1cnn(Cc2ccccc2)c1N | -0.318
COC(=O)CSc1nc(N)c(C#N)c(-c2ccco2)c1C#N | -0.328
CC(Oc1ccc(Cl)cc1Cl)C(=O)NN=C1CCN(C)CC1 (configuration not stated) | -0.0448
COc1ccc(OCCCN2CCCC(C)C2)cc1 (configuration not stated) | 0.314
COc1ccc(C(C(=O)OCCN(C)C)c2ccccc2)cc1 (configuration not stated) | 0.325
Cc1cc(C)n(CC(O)CN(c2ccccc2)S(=O)(=O)c2ccccc2)n1 (configuration not stated) | -0.261
Cc1ccc(-n2nnnc2-c2cnn(-c3cccc(F)c3)c2C(F)(F)F)cc1 | 0.0555
COc1cccc(/C=N/n2c(-c3cccs3)n[nH]c2=S)c1 | 3.25 (active)
Cc1ccccc1C(=NCCCN(C)C)c1ccccc1C | 0.825
O=C(Nc1nnc(-c2ccc(Cl)cc2)o1)NC1CCCCC1 | -0.0226
Cc1ccc(S(=O)(=O)N2CCOCC2)cc1NC(=O)CSc1nnc2cc(C)c3ccccc3n12 | -1.43
COCCNC(=O)C(c1cccs1)N(C(=O)Cn1nnc2ccccc21)c1ccc(OC)cc1 (configuration not stated) | 0.0248
CCOc1ccc(-n2c(SCc3nc(-c4cccs4)no3)nnc2-c2ccncc2)cc1 | 7.31 (active)
Cc1nn(-c2ccccc2)c(Cl)c1C(=O)OC(C)C(=O)Nc1ccc2c(c1)OCO2 (configuration not stated) | -0.936
COc1cc(O)oc1C=Nc1ccc(Cl)cc1 | -0.289
C=CCNC(=O)c1nn2cccnc2c1Cl | -0.068
COc1ccccc1NC(=O)NCc1ccc2c(c1)OCO2 | 0.532

Compound | z-score
O=C(NC(=S)NCC1COc2ccccc2O1)c1ccccc1 (configuration not stated) | 6.58 (active)
COC(=O)c1ccc2nc(Nc3nc4c(F)cc(F)cc4s3)sc2c1 | 1.56
CNc1nc(OCC(F)(F)F)nc(N2CCOCC2)n1 | -0.112
Cc1cc(/C=C(\C#N)C(=O)NC2CC2)c(C)[nH]1 | 0.155
O=C(NCc1cccnc1)c1cccc(Cl)c1 | 0.278
COc1cccc(/C(O)=C2/C(=O)C(=O)N(CCN(C)C)C2c2ccccn2)c1 (configuration not stated) | -0.249
COc1cc(/C=N/NC(=O)c2cc3ccccc3cc2O)ccc1OCCN1CCCCC1 | -0.0725
CCOc1cc(N2CCOCC2)c(OCC)cc1NC(=O)COC(=O)c1cccc2ccccc12 | -0.0215
CCN(CC)S(=O)(=O)c1ccc(N2CCOCC2)c(NS(=O)(=O)c2cc(C(C)(C)C)ccc2C)c1 | -0.103
CCN(C(=O)CN1CCN(c2ccccc2OC)CC1)c1c(N)n(Cc2ccccc2)c(=O)[nH]c1=O | 0.391
CCC1(C)Cc2c(sc3c2c(=O)n(-c2ccccc2)c(=O)n3C)CO1 (configuration not stated) | -0.673
COc1cc(/C=N/NC(=O)COc2ccc(Cl)cc2)ccc1OS(=O)(=O)c1ccc(C)cc1 | -0.0849
O=C(Nc1ncc2c(n1)-c1ccccc1CC2)c1ccccc1 | -0.277
CC(=O)CCc1ccc2oc(C(=O)O)c(C)c2c1 | -0.497
CCOc1ccc(NC(=O)CN2CCN(CC(=O)Nc3ccc(F)c(F)c3)CC2)cc1 | -0.0841
Cc1cc(NC(c2cccnc2)c2ccc3cccnc3c2O)no1 (configuration not stated) | -0.344
COc1cc2c(C(=O)NCc3ccc4c(c3)OCO4)cn(C)c(=O)c2cc1OC | -0.397
O=C(NC(=S)Nc1cccc(Cl)c1N1CCCC1)c1ccc(-c2cccc([N+](=O)[O-])c2)o1 | 4.93 (active)
Cc1cc(N2CCOCC2)nc2ccc(NC(=O)CCC(=O)N3CCCCC3)cc12 | -0.00221
Cc1c(O)ccc(/C(Cc2ccc3ccccc3n2)=N\O)c1O | -0.308
